Experimental data published in PubChem BioAssay.
Entries with a potency or affinity are not part of this list. A number with no mark means an inactive call. How the calls were made is not given here.

Experiment: OVCAR8 cell viability loss – plate reader, dry powder samples, PAX8 project, dose response (AID 743197)
Details: series mostly up to 35 µM; activity change, negative = cytotoxicity: at the top concentration

Q: With O=C(C[C@H]1CC[C@@H]2[C@H](COC[C@@H](O)CN2Cc2ccc(F)cc2)O1)NCc1ccccc1Cl as the compound, how does the “activity change, negative = cytotoxicity” value read?
A: The value was 5.73%.

Q: With CCCC#Cc1ccc([C@@H]2[C@H]3CN(S(=O)(=O)c4ccccc4F)CCCCN3[C@H]2CO)cc1 as the compound, how does the “activity change, negative = cytotoxicity” value read?
A: The value was 13.9%.

Q: With Cc1ccc(S(=O)(=O)N[C@@H]2C=C[C@@H](CC(=O)N3CCC(Cc4ccccc4)CC3)O[C@@H]2CO)cc1 as the compound, how does the “activity change, negative = cytotoxicity” value read?
A: Its value is 6.68%.

Q: Which “activity change, negative = cytotoxicity” value does the source give for COc1cccc(S(=O)(=O)N(C)C[C@H]2OCc3ccccc3-c3c(n(C)c4ccccc34)C(=O)N([C@@H](C)CO)C[C@H]2C)c1 here?
A: The value was -6.38%.

Q: For C[C@@H]1CN([C@@H](C)CO)C(=O)c2ccccc2-c2ccccc2CO[C@@H]1CN(C)Cc1ccc2c(c1)OCCN2C, which “activity change, negative = cytotoxicity” value is on record?
A: Its value is 2.16%.

Q: For C[C@@H]1CCCCO[C@H](CN(C)Cc2ccccc2)[C@H](C)CN([C@H](C)CO)C(=O)c2cc(NC(=O)Nc3ccc(C(F)(F)F)cc3)ccc2O1, which “activity change, negative = cytotoxicity” value is on record?
A: Its value is 7.05%.

Q: With O=C(C[C@H]1CC[C@H]2[C@@H](COC[C@@H](O)CN2Cc2ccc(F)cc2)O1)NCc1ccccc1Cl as the compound, how does the “activity change, negative = cytotoxicity” value read?
A: Its value is -42.9%.

Q: With C[C@@H]1CN([C@@H](C)CO)C(=O)Cc2cc(NC(=O)C3CC3)ccc2O[C@H]1CN(C)Cc1ccc(-c2ccccc2)cc1 as the compound, how does the “activity change, negative = cytotoxicity” value read?
A: Its value is -7.43%.

Q: Which “activity change, negative = cytotoxicity” value does the source give for COc1ccc(S(=O)(=O)N2CCCCN3[C@H](C2)[C@@H](c2ccc(C#CC(C)C)cc2)[C@@H]3CO)cc1 here?
A: The value was 19.7%.

Q: With C[C@@H]1CCCCO[C@@H](CN(C)C(=O)Nc2ccccc2)[C@H](C)CN([C@H](C)CO)C(=O)c2cc(NC(=O)Nc3ccc(C(F)(F)F)cc3)ccc2O1 as the compound, how does the “activity change, negative = cytotoxicity” value read?
A: Its value is 21.3%.

Q: For C[C@@H]1CCCCO[C@H](CN(C)Cc2ccc(C(F)(F)F)cc2)[C@@H](C)CN([C@@H](C)CO)C(=O)c2cc(NS(=O)(=O)c3cccs3)ccc2O1, which “activity change, negative = cytotoxicity” value is on record?
A: The value was 11.8%.

Q: With COc1ccc(S(=O)(=O)Nc2ccc3c(c2)C(=O)N([C@@H](C)CO)C[C@H](C)[C@H](CN(C)Cc2ccc(C(F)(F)F)cc2)OCCCC[C@@H](C)O3)cc1 as the compound, how does the “activity change, negative = cytotoxicity” value read?
A: Its value is -0.092%.

Q: Which “activity change, negative = cytotoxicity” value does the source give for C[C@@H]1CN([C@@H](C)CO)C(=O)Cc2cc(NS(=O)(=O)c3ccc(F)cc3)ccc2O[C@H]1CN(C)Cc1ccc(Oc2ccccc2)cc1 here?
A: The value was 1.83%.
